This is an account of results in PubChem BioAssay (NCATS).

Records with an inconclusive call do not appear. Calls of active or inactive are those of the source. Unless noted, calls come from the whole dose curve; as a rule, active = well fitted curve in the direction sought with a large enough effect; inconclusive = small, poorly fitted or top-dose-only effect, or another doubt; inactive = no such curve, though single readings can be large; an effect the other way counts as inactive or inconclusive.

A short description of assay [1]: A High-Content qHTS Against Drug Library for the Identification of Small Molecules that Inhibit DYT1 Early Onset Primary Dystonia-Associated Cell Pathology (AID 1645839; calls by dose curve). Put shortly:
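Flp-In T-REx 293 cells with tetracycline-inducible EGFP-delE hTOR1A (WT EGFP-hTOR1A as reference), 800 cells/well; compound added with tetracycline, 48 h at 37 C. Fixed, permeabilized cells imaged; %pathology (punctate TorsinA) primary, cell count counterscreen.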
(In general: In qHTS, concentration-response curves come from the screen itself.)

Assay [2] addresses Cytochrome P450 2D6 (Homo sapiens) (UniProt P10635). The assay is described as follows: Cytochrome P450 family 2 subfamily D member 6 (CYP2D6) small molecule antagonists: luciferase biochemical (cell-free) qHTS assay (AID 1645840; active = well fitted curve in the direction sought with a large enough effect in the repeat runs; an effect the other way counts as inactive or inconclusive; note: nearly all actives have a fitted effect of over 55% in size; note: potency is the fitted concentration of half-maximal effect; for activity change, negative = inhibition: % is set by controls: 0 for no effect and ±100 for the full control effect). A digest of the protocol:
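P450-Glo luminescent screen: recombinant CYP2D6 enzyme–proluciferin substrate mix preincubated with compound 10 min at room temperature, then NADPH regeneration added for 1 h at room temperature. Detection reagent added for 20 min; luciferin light read as relative luminescence units.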

For assay [3], the target named is Cytochrome P450 2C9 (Homo sapiens) (UniProt P11712). In words: Cytochrome P450 family 2 subfamily C member 9 (CYP2C9) small molecule antagonists: luciferase biochemical (cell-free) qHTS assay (AID 1645842; active = well fitted curve in the direction sought with a large enough effect in the repeat runs; an effect the other way counts as inactive or inconclusive; note: nearly all actives have a fitted effect of over 55% in size; note: potency is the fitted concentration of half-maximal effect; for activity change, negative = inhibition: % is set by controls: 0 for no effect and ±100 for the full control effect). A digest of the protocol: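 Luminescence, after 20 min with luciferin detection reagent, reflected CYP2C9 turnover during a 1 h NADPH-driven reaction at 37C. Enzyme-substrate mix contained 0.4% bovine serum albumin and was preincubated with compound 10 min at room temperature.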
Sequence of Cytochrome P450 2C9 (Homo sapiens) (P11712 whole entry, looked up): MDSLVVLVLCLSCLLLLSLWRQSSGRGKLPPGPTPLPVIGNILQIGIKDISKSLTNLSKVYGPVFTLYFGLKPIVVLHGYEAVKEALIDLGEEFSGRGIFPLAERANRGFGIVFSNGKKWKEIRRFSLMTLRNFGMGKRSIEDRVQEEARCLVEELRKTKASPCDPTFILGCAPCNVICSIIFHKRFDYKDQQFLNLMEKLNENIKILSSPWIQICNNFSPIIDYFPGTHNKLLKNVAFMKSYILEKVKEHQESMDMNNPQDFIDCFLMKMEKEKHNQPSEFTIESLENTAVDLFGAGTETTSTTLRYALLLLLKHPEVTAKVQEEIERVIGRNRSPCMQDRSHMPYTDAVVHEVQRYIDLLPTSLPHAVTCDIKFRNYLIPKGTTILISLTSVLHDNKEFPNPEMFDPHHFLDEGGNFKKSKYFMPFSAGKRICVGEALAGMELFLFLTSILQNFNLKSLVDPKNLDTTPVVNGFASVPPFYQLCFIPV

The nature of assay [4]: Primary qHTS for inhibitors of nuclear receptor binding SET domain protein 2 (NSD2) in an isogenic RCH-ACV NSD2 p.E1099K mutant (9B) (AID 1645876). Note: nearly all actives have a fitted effect of over 70% in size.
Assay [5] is described as follows: Primary qHTS for inhibitors of nuclear receptor binding SET domain protein 2 (NSD2) in an RCH-ACV wild type WT cells (2C) (AID 1645877). Note: nearly all actives have a fitted effect of over 70% in size.
Assay [6] addresses N-terminal Xaa-Pro-Lys N-methyltransferase 1 (Homo sapiens) (UniProt Q9BV86). In words: Confirmatory qHTS for Inhibitors of N-terminal methyltransferase 1 (NTMT1): MTaseGlo Assay (AID 1645874).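 Note: luminescence from SAH made as NTMT1 methylates SPKRIA peptide using SAM; 0% = DMSO control and -100% = no-enzyme control; nearly all actives have a fitted effect of over 65% in size.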 Put shortly: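 NTMT1 (125 nM) preincubated 15 min with compound and 100 uM SAM, then 1 uM SPKRIA peptide added for 30 min at room temperature. SAH detected by MTase-Glo luminescence; normalized to no-enzyme and DMSO controls, fitted to 4-parameter Hill.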

In another assay the target is Papain (Carica papaya) (UniProt P00784). In words: Primary qHTS assay for inhibitors of the protease papain (AID 1645873).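 Note: papain turnover of Z-FR-AMC read as the AMC fluorescence gain over 10 min; % is set by controls: 0 for no effect and ±100 for the full control effect.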
Sequence of Papain (Carica papaya) (P00784 whole entry, looked up): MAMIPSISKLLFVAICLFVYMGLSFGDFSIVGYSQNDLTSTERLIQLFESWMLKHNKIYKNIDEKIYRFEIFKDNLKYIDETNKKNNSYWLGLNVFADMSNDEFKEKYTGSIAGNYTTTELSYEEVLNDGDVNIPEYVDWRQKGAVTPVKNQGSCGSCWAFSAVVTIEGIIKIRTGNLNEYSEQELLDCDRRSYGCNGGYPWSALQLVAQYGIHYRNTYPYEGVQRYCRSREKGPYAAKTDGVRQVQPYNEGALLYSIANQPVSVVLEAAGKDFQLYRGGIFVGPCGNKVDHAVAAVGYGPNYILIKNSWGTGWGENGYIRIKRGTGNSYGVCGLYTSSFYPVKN
Assay [7] addresses Catechol O-methyltransferase (Homo sapiens) (UniProt P21964). The assay is described as follows: Confirmatory Screen for Target Class Profiling of Small Molecule Inhibitors of Methyltransferases (AID 1745852). For activity change, negative = inhibition: % is set by controls: 0 for no effect and ±100 for the full control effect. The conditions noted are these: MTase-Glo luminescence, SAH detection, recombinant enzyme; measured here: COMT max response; stronger effect = lower value.
Assay [8] has as its target Guanidinoacetate N-methyltransferase (Homo sapiens) (UniProt Q14353). Described as above. The conditions noted are these: MTase-Glo luminescence, SAH detection, recombinant enzyme; at 57.3 µM (top of the series).
The target in assay [9] is Nicotinamide N-methyltransferase (Homo sapiens) (UniProt P40261). The assay is described as above. The conditions noted are these: MTase-Glo luminescence, SAH detection, recombinant enzyme; measured here: NNMT max response; stronger effect = lower value.
Sequence of Nicotinamide N-methyltransferase (Homo sapiens) (P40261 whole entry, looked up): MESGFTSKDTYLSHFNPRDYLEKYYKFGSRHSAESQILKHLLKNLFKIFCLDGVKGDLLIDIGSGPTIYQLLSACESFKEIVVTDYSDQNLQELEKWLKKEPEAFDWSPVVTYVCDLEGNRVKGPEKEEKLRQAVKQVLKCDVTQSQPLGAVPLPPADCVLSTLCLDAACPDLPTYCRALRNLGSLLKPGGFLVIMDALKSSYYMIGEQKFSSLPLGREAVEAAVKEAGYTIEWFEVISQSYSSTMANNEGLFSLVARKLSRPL
In assay [10] the target is Phenylethanolamine N-methyltransferase (Homo sapiens) (UniProt P11086). The assay is described as above. To be noted: MTase-Glo luminescence, SAH detection, recombinant enzyme; measured here: PNMT max response; stronger effect = lower value.
Sequence of Phenylethanolamine N-methyltransferase (Homo sapiens) (P11086 whole entry, looked up): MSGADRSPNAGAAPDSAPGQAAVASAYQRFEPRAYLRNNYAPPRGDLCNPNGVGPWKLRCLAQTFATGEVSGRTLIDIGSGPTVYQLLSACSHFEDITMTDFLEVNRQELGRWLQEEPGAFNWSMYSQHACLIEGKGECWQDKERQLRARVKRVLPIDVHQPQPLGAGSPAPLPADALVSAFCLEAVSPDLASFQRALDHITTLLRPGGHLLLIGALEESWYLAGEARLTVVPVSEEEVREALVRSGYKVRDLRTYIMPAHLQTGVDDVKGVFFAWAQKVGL
Assay [11] in a line: Cytotoxicity counterscreen for inhibitors of SARS-CoV-2 cell entry (AID 1645845; calls by dose curve; note: nearly all actives have a fitted effect of over 50% in size). A digest of the protocol:
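HEK293-ACE2 cells (Expi293F stably expressing human ACE2) seeded overnight, then compound for 1 h plus 48 h at 37C. Viability as ATP content by luminescence; normalized to wells with cells and media-only wells.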
(A counterscreen serves to expose hits that act by an unwanted route or on another target.)

For assay [12], the target named is Rap guanine nucleotide exchange factor 3 (Homo sapiens) (UniProt O95398). The assay is described as follows: Confirmatory qHTS for antagonist of cAMP-regulated guanine nucleotide exchange factor 3 (EPAC1) (AID 1645880).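 Note: plate controls were DMSO only for no effect and full effect of the ATA control for full effect; nearly all actives have a fitted effect of over 55% in size.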 A digest of the protocol:
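Nucleotide exchange uses 100 nM EPAC1, 250 nM RAP1B-BODIPY-GDP and 50 uM GDP, with compounds in a concentration-titration series. After 5 min at room temperature, fluorescence (480 nm ex/540 nm em) is read every 5 min for 30 min. Data are normalized to control ATA and DMSO.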

Assay [13] shares this target. In words: Confirmatory qHTS for agonist of cAMP-regulated guanine nucleotide exchange factor 3 (EPAC1) (AID 1645881).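 Note: EPAC1 catalysed release of BODIPY-GDP from Rap1B seen as fluorescence loss; 100% = effect of cAMP agonist control; nearly all actives have a fitted effect of over 75% in size.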
For assay [14], the target named is Rap guanine nucleotide exchange factor 4 (Homo sapiens) (UniProt Q8WZA2). In words: Confirmatory qHTS for agonist of cAMP-regulated guanine nucleotide exchange factor 4 (EPAC2) (AID 1645884).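 Note: nucleotide exchange releases bodipy-GDP from Rap1 and this lowers its fluorescence; % is set by controls: 0 for no effect and ±100 for the full control effect; nearly all actives have a fitted effect of over 65% in size.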
Sequence of Rap guanine nucleotide exchange factor 4 (Homo sapiens) (Q8WZA2 whole entry, looked up): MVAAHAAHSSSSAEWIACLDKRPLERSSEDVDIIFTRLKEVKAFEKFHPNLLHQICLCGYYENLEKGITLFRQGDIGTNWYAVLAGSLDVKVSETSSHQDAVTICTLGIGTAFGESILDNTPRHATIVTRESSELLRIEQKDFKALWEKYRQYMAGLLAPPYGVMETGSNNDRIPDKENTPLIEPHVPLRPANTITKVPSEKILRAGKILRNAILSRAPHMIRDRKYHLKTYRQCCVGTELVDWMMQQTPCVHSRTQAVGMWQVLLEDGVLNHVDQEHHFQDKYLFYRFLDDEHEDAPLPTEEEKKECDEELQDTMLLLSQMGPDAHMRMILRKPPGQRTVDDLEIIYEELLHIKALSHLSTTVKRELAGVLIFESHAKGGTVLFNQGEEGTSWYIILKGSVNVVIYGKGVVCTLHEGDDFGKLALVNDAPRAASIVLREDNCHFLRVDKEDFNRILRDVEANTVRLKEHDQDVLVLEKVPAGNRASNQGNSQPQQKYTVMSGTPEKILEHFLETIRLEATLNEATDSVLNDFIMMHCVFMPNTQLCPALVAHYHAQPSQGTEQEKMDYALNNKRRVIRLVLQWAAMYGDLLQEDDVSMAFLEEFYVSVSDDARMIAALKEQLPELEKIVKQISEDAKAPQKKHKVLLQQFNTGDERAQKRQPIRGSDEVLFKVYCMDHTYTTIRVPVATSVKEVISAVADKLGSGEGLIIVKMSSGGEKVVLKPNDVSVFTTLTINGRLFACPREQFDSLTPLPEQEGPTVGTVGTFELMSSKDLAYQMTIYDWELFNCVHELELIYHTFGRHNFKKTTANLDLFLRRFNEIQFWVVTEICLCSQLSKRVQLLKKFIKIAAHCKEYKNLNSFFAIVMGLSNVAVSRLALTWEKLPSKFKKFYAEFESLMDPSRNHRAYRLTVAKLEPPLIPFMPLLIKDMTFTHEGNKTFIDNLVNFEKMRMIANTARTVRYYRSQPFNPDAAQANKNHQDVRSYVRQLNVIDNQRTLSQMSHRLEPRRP

Sequence of Cytochrome P450 2D6 (Homo sapiens) (P10635 whole entry, looked up): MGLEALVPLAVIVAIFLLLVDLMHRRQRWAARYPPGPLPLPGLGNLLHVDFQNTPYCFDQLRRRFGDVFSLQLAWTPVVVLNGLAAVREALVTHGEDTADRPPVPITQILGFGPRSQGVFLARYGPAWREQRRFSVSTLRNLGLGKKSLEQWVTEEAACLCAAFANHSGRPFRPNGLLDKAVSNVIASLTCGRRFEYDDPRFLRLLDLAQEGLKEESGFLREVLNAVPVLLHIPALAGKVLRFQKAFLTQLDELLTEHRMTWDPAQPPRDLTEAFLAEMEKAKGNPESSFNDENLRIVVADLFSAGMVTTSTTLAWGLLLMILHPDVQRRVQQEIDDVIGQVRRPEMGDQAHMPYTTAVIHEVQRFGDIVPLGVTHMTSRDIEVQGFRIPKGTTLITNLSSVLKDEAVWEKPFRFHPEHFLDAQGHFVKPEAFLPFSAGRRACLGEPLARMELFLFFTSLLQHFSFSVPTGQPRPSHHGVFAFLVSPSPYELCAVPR
Sequence of Rap guanine nucleotide exchange factor 3 (Homo sapiens) (O95398 whole entry, looked up): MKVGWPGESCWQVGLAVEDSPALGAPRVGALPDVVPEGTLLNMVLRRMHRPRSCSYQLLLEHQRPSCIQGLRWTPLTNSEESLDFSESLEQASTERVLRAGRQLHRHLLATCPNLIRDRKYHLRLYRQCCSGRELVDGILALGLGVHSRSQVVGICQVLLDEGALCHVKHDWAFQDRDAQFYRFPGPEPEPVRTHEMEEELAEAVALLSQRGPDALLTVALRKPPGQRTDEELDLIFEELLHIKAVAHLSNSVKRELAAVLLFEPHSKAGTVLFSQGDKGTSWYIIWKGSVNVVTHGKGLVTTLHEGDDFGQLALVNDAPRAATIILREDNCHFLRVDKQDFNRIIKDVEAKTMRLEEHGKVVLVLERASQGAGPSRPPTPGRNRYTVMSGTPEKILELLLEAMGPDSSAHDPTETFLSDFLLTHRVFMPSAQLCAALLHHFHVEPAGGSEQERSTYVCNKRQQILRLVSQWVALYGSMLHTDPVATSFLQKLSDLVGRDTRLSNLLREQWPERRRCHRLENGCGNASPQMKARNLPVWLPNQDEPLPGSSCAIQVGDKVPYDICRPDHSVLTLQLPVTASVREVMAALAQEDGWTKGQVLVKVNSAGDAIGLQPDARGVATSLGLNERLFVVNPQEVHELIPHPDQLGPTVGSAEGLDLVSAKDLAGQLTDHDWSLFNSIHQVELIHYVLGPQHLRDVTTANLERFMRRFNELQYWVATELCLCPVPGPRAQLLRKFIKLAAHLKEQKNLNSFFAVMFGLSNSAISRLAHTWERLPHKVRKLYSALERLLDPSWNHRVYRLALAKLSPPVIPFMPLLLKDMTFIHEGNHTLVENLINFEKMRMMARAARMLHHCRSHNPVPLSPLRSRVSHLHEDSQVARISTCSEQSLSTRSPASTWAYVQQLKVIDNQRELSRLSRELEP
Sequence of Catechol O-methyltransferase (Homo sapiens) (P21964 whole entry, looked up): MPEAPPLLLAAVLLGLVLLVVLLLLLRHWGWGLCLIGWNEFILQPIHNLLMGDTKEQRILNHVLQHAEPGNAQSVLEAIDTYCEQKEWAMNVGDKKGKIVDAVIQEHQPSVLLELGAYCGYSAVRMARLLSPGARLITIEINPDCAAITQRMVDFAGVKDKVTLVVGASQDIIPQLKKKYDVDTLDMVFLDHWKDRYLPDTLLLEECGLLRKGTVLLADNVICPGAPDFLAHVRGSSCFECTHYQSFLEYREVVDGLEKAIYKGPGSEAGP
Sequence of N-terminal Xaa-Pro-Lys N-methyltransferase 1 (Homo sapiens) (Q9BV86 whole entry, looked up): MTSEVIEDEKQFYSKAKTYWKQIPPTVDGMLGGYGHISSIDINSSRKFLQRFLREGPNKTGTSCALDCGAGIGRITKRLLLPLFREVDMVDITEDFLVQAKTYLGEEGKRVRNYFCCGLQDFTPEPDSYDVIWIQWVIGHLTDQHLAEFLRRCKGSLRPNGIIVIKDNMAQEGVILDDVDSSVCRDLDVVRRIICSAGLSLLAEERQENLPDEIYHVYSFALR

As for `CC[N+]1(CC)CCC(OC(=O)C(O)(c2ccccc2)c2ccccc2)C1` (configuration not stated), in [1], the outcome was “inactive”. Besides, the Potency in assay [2] was 12.9 µM (active). The Potency result in assay [3], in assay [4] and in [5] was “inactive” each time.

Regarding `NC1=NC(=O)C(c2ccccc2)O1` (configuration not stated), the outcome in [1] is “inactive”. The Potency result in [2], in assay [3], in [4] and in [5] was “inactive” throughout.

Take `CCN[C@@H](C)Cc1cccc(C(F)(F)F)c1`: the outcome in assay [1] is “inactive”. Also, the Potency in assay [2] was 2.75 µM (active). In addition, the Potency result in assay [3], in assay [4] and in [5] was “inactive” in each case.

With `C[C@H](N)C(=O)c1ccccc1`, the outcome in assay [1] and in [6] was “inactive” in each case. Further, in assay [2], the Potency is 42.2 µM (active). For the same compound, the Potency result in [4] and in [5] was “inactive” in each case.

On to `CN1CCC(O)(c2ccc(F)cc2)C(C(=O)c2ccc(F)cc2)C1` (configuration not stated), for which the outcome in assay [1] was “inactive”. Further, the Potency in assay [2] is 24.5 µM (active). Further, the Potency entry in assay [3], in assay [4] and in [5] was “inactive” in each case.

In the case of `NCCc1ccc(O)cc1`, the outcome (in assay [1]; with Papain (Carica papaya)) was “inactive” in each case. Further, the Potency in assay [2] is 13.8 µM (active). Also, the Potency result in assay [3] and in [4] was “inactive” in each case. Besides, the activity in assay [7] was -7.57%; in [9], -9.22%; in assay [10], -8.79%. In addition, the activity change, negative = inhibition in assay [8] came out at 0.255%.

Take `COc1ccc2c3c1O[C@H]1[C@H](O)CC[C@H]4[C@@H](C2)N(C)CC[C@@]341`: the outcome in [1] was “inactive”. Further, the Potency result in assay [2], in [3], in assay [4] and in [5] was “inactive” in each case.

Consider `CC(Cc1ccccc1)NCCn1cnc2c1c(=O)n(C)c(=O)n2C` (configuration not stated), for which the outcome in assay [1] is “inactive”. The Potency in assay [2] is 7.01 µM (active). In addition, the Potency result in assay [3], in assay [4] and in assay [5] was “inactive” each time.

In the case of `COc1cc(OC)c(OC)cc1C=O`, the outcome in assay [1] was “inactive”. Moreover, the Potency result in [2], in assay [3], in [4] and in assay [5] was “inactive” throughout.

Take `CCCOC(=O)c1cncn1C(C)c1ccccc1` (configuration not stated): the outcome in [1] was “inactive”. The Potency entry in assay [2], in assay [4] and in assay [5] was “inactive” in each case. In addition, in [3], the Potency was 13.8 µM (active).

In the case of `CC(C)(N)Cc1ccccc1Cl`, the outcome in assay [1] was “inactive”. Moreover, the Potency in assay [2] was 13.8 µM (active). Also, the Potency result in [3], in assay [4] and in assay [5] was “inactive” throughout.

Turning to `O=c1[nH]oc2c1CCNC2`, the outcome (in [1]; with Papain (Carica papaya)) was “inactive” throughout. Moreover, the Potency result in assay [2], in assay [3], in assay [4] and in assay [5] was “inactive” each time.

Regarding `O=C(O)CCCc1ccc(N(CCCl)CCCl)cc1`, the outcome in assay [1] was “inactive”. Besides, the Potency entry in [2], in assay [3], in assay [11], in [4] and in [5] was “inactive” each time.

Turning to `COC(=O)C(Cl)C(=O)OC`, in [1], the outcome is “inactive”. Also, the Potency entry in assay [2], in assay [3], in [4] and in assay [5] was “inactive” in each case.

Take `C=CCN1C[C@H](C)N([C@H](c2ccc(C(=O)N(CC)CC)cc2)c2cccc(OC)c2)C[C@H]1C`: the outcome in [1] was “inactive”. Besides, the Potency in [2] was 2.45 µM (active). For the same compound, the Potency result in assay [3], in assay [4] and in assay [5] was “inactive” each time.

Turning to `CC(=O)OCC1=C(C(=O)O)N2C(=O)[C@@H](N)[C@H]2SC1`, the outcome in [1] was “inactive”. In assay [2], the Potency was 5.35 µM (active). The Potency entry in [3], in [4] and in assay [5] was “inactive” throughout.

Regarding `O=C1c2ccccc2C(=O)C1C(=O)C(c1ccccc1)c1ccccc1`, the outcome in assay [1], in [12], in assay [13] and in assay [14] was “inactive” each time. Moreover, the Potency was 19.2 µM (active) in assay [2] and 0.384 µM (active) in assay [3].
